# In PubChem BioAssay AID504895 (National Center for Advancing Translational Sciences (NCATS), 2011):
# Inconclusive results are not listed. Entries that show only a call come without a potency. Activity calls are given as the source filed them. Calls follow the shape of the dose curve; as a rule, active = well fitted curve in the direction sought with a large enough effect; inconclusive = small, poorly fitted or top-dose-only effect, or another doubt; inactive = no such curve, though single readings can be large or run the other way.
# Target: Protein phosphatase EYA2 (Homo sapiens) (UniProt O00167)
# Test: Inhibitors of Eya2ED: Hit Confirmation in Primary Screen
# Summary of the method: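 Hits were retested as 12-point titrations. Compound sat 10 min at ambient with Eya2 (0.2 uM in dispense) in HEPES pH 7.5 buffer with NaCl, MgCl2, BSA and DTT, then OMFP substrate (50 uM in dispense) was added. Dephosphorylation was read by fluorescence at 485/525 nm after a further 10 min.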
# Chain of Protein phosphatase EYA2 (Homo sapiens) (O00167 whole entry, looked up): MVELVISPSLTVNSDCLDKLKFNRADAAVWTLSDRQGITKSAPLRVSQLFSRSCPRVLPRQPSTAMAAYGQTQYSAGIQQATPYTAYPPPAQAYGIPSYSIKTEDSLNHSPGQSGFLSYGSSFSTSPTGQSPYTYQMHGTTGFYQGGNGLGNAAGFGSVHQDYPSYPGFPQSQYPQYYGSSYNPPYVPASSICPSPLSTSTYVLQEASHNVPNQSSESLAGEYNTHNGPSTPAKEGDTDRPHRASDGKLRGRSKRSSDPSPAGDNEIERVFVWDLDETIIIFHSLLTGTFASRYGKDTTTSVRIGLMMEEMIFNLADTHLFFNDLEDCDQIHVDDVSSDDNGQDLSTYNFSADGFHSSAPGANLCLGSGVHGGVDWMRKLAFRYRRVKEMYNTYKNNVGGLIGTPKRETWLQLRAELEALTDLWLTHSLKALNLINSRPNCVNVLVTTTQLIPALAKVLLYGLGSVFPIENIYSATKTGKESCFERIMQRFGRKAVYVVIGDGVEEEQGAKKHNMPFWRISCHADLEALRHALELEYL
row,Compound,Potency
1,C=CCOc1ccc(/C=C/C(=O)OCC(=O)N2CCCc3ccccc32)cc1,inactive
2,COc1cc(C(=O)Nc2ccc(NC(=O)c3ccccc3Cl)nc2)cc(OC)c1OC,inactive
3,COC(=O)C1=C(C)Nc2ncnn2C1c1ccco1 (stereo unspecified),inactive
4,Cc1cc(C(N)=O)nn1-c1c(Cl)cc(Cl)cc1Cl,inactive
5,CN(CCCC(=O)N1CCN(c2ncccn2)CC1)S(=O)(=O)c1ccc(F)cc1,inactive
6,O=C1/C(=C/c2cccs2)N=C(c2cccs2)N1Nc1ccccc1,inactive
7,S=C1NC[C@H](CC2CCCCC2)N1CC1CCCCC1,inactive
8,Cc1cccc(C(=O)Nc2c(C(=O)N(C)C)cnn2-c2ccccc2)c1,inactive
9,Cc1cc(C(=O)N/N=C/C=C/c2ccc3c(c2)OCO3)n[nH]1,inactive
10,COc1ccc2oc(C(=O)OCC(=O)N3CCCCC3C)c(C)c2c1 (stereo unspecified),inactive
11,CCCOc1ccc(C(=O)OCC(=O)c2c(N)n(C)c(=O)n(C)c2=O)cc1OC,inactive
12,CCOc1ccc(S(=O)(=O)NC(C)C(=O)NCc2ccncc2)cc1 (stereo unspecified),inactive
13,COc1ccc(C(=O)NCCSCc2ccccc2C)cc1,inactive
14,O=C(C1CCC(=O)N(C2CCCC2)C1)N1CCC(Oc2cccc(F)c2)CC1 (stereo unspecified),inactive
15,O=C(Cc1coc2cc(O)ccc12)NNC(=O)c1ccc(Br)s1,inactive
16,NC(=O)C1CCN(CC(=O)Nc2ccc3c(c2)OCCO3)CC1,inactive

row,Compound,Potency
1,Cn1cccc1CC(=O)NNC(=S)NC(=O)c1ccc(F)cc1,inactive
2,COc1cccc2[nH]c3c(=O)[nH]cnc3c12,inactive
3,Cc1ccc(S(=O)(=O)NNC(=S)NCCc2ccccc2)cc1,inactive
4,CC(C1CC1)N(C(=O)c1ccccc1O)c1ccccc1 (stereo unspecified),inactive
5,Cc1cc(C)c(S(=O)(=O)N2CCCCC2CCNC(=O)C(=O)NCCN2CCOCC2)c(C)c1 (stereo unspecified),inactive
6,Cn1c(N)c(C(=O)CSc2nnc(C3CC3)n2-c2ccccc2)c(=O)[nH]c1=O,inactive
7,O=C(CSc1c2c(nc3cc(Cl)ccc13)CCCC2)NCc1ccco1,inactive
8,CCOc1ccc(S(=O)(=O)N2CCN(C(=O)c3sccc3C)CC2)cc1,inactive
9,O=C(CCc1nc2ccccc2s1)NCc1ccccc1F,inactive
10,N=C(N)SCc1ncccc1O,inactive
11,Cc1ccc(Nc2nc(N)nc(CSc3ncccn3)n2)cc1,inactive
12,COc1ccc(NC(=O)CSc2nc3[nH]c(=O)[nH]c(=O)c3s2)cc1OC,inactive
13,COc1ccc(CCNC(=O)CCSc2nc(-c3ccco3)cc(C(F)(F)F)n2)cc1OC,inactive
14,COC(=O)c1ccc(Cn2cc([N+](=O)[O-])cn2)cc1,inactive
15,O=C(CC1(CC(=O)N2CCOCC2)CCCC1)Nc1ccccc1,inactive
